Screening data as filed in PubChem BioAssay.
Sampled rows, rich in hits. Any-hit rate of the full collection: about 3.5%.
TEAD-YAP block – TEAD-YAP interaction inhibition | HEK-TIYL cells, TEAD-Gal4/YAP UAS-luciferase luminescence | inhibition, % at 9.12 µM | 640,000 tested, 1.4% active | AID 1259422; in the data active = inhibition above about 32%;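 note: 0% = median of test compound wells and 100% = reference inhibitor wells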
GPR151 activ – activators of human GPR151. PathHunter beta-arrestin GPR151 cells, luminescence. activation, % at 11.2 µM. 650,000 tested, 1% active. AID 1508602; in the data active = activation above about 4.9%;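 note: 0% = median of compound wells and 100% = cells with positive control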
FBW7 act – human FBW7 E3 ligase activation, primary screen; 650,000 tested, 0.13% active; Q969H0; normalized activity (activation), % at 26.1 µM; AID 1259310; AlphaScreen FBW7–phospho-cyclin E peptide binding, activator screen; in the data active = normalized activity above about 1.9%;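 note: purified mutant Fbw7 with reduced substrate affinity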
Target sequence (Q969H0 whole entry, looked up): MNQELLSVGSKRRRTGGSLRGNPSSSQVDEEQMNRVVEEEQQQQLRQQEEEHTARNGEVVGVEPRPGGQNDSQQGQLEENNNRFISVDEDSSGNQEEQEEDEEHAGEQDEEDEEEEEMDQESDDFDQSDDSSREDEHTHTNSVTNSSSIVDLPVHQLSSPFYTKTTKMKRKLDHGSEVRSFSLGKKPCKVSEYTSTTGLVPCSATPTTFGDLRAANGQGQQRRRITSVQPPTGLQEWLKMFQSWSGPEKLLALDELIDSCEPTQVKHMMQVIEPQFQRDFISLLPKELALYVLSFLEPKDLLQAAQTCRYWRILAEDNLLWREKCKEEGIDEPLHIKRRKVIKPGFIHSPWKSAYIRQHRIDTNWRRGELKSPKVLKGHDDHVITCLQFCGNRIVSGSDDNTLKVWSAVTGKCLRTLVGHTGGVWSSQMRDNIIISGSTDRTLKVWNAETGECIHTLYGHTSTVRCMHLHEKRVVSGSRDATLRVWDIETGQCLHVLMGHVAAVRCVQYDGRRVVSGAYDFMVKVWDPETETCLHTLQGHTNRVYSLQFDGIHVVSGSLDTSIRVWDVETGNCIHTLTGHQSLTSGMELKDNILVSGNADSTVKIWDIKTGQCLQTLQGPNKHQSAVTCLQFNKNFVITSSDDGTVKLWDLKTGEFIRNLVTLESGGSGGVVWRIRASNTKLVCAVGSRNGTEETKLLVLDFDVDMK
MITF primary – inhibitors of human MITF | AlphaScreen MITF homodimerization, bead proximity signal | O75030 | inhibition, % at 2.6 µM | AID 1259374 | 650,000 tested, 0.91% active; in the data active = inhibition above about 50%;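 note: 0% = vehicle wells with protein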
GPR151 confirm – human GPR151 activation, confirmation screen; GPR151 PathHunter beta-arrestin cells, luminescence, 90 min; % of EA-reagent control over plate median; 6,700 tested, under 10 active; activation, % at 11.2 µM; shares compounds with GPR151 activ;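 active = mean percent activation across replicates above the confirmation screen cutoff of 4.91%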
GPR119 counter – activates human GPR119 in a GPR151 counter-screen. shares compounds with GPR151 activ. GPR119 PathHunter beta-arrestin cells, luminescence, 90 min; 0 = compound-well median, 100 = enzyme-acceptor control. activation, % at 11.2 µM. 6,700 tested, 0.3% active. AID 1508611;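 active = mean percent activation in the counterscreen above 29.09%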;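 note: counterscreen on off-target GPR119 to flag nonselective hits from the GPR151 activator screen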
Active calls of the source: *; . = no result given; ! = not confirmed by another sample.

SMILES	TEAD-YAP block	GPR151 activ	FBW7 act	MITF primary	GPR151 confirm	GPR119 counter
O=C(NCCO)c1cccc(N2CCCC2CO)n1 (stereo not drawn)	3.7	-1.0	0.3	12.2	.	.
CCOC(=O)c1ccc(Nc2ncnc3c2cnn3Cc2ccccc2)cc1	2.2	6.2*	0.2	25.4	-1.3	-13.7
CCCCNCC(=O)Nc1ccccc1N1CCCCCC1	4.0	-0.1	-0.2	11.7	.	.
O=C(NCCNC(=O)c1ccn[nH]1)c1ccn[nH]1	4.9	-0.5	0.1	1.9	.	.
CCOC(=O)c1c(NC(=O)c2ccc(OC)cc2OC)sc2c1CC(C)(C)NC2(C)C	-2.1	5.6*	0.1	-1.8	-0.5	-1.9
COC(=O)[C@@H]1CCCN1Cc1ccc2c(c1)CN(Cc1c[nH]c3ccccc13)CCO2	-3.9	6.9*	0.1	9.2	0.1	1.2
CCc1ccc(OCC2c3cc(OC)c(OC)cc3CCN2C(=O)c2ccc([N+](=O)[O-])cc2)cc1 (stereo not drawn)	-7.7	-0.3	-0.1	-8.0	.	.
CC(C)CC(N=Cc1c(O)c2ccccc2oc1=O)C(=O)O (stereo not drawn)	-5.9	5.5*	0.0	-4.7	-0.4	10.7
CCCC(=O)n1nc(NCc2ccccc2)nc1NCc1ccccc1	-8.6	6.9*	0.1	10.5	0.0	-5.9
COC(CN(C)C(=O)C(NS(=O)(=O)c1ccc2c(c1)CCN2C(C)=O)C(C)C)OC (stereo not drawn)	-6.0	-1.1	-0.1	2.0	.	.
CCOc1ccc(-n2c(-c3ccccc3)n[nH]c2=S)cc1	17.1	1.7	-0.2	-1.3	.	.
CC(C)N(C(=O)C(F)(F)F)C(C(=O)NC1CCCCC1)c1ccncc1 (stereo not drawn)	-0.5	5.8*	0.0	-3.7	1.1	5.4
O=C(Nc1ccc(F)cc1)Nc1nnc(SCc2ccccc2)s1	6.7	5.0*	-0.1	9.3	0.1	18.6
O=C(N/N=C/c1ccncc1)c1cc(Br)ccc1OCc1ccccc1	-5.0	5.1*	0.0	14.8	0.5	-1.8
CSc1ccc(C2C(C(=O)N(C)C)=C(C)Nc3nc4ccccc4n32)cc1 (stereo not drawn)	3.4	0.1	0.0	24.9	.	.
COC(=O)c1ccc(C2C3(C#N)C(N)=NC(OC)(OC)C23C#N)cc1 (stereo not drawn)	4.2	-1.1	0.1	13.5	.	.
O=C(CSc1nc2ccccc2c(=O)n1NC(=O)c1ccc(F)cc1)NC1CCCCC1	17.0	-2.0	0.6	10.8	.	.
COc1ccc(N(CCCN2C(=O)c3cccc4cccc(c34)C2=O)C(=O)c2ccc([N+](=O)[O-])cc2Cl)cc1	4.7	12.4*	-0.2	-4.2	-0.3	-0.1
O=C1c2ccccc2NC(c2cccc([N+](=O)[O-])c2)N1c1ccc(F)cc1 (stereo not drawn)	9.8	0.2	-0.1	4.7	.	.
O=C(NNC1CC(c2ccccc2)=NN1C(=O)c1ccccc1)c1ccccc1 (stereo not drawn)	3.1	6.5*	-0.1	-2.8	-0.1	2.9
CCCOc1ccc(N2C(=O)CC(NCCCc3ccccc3)C2=O)cc1 (stereo not drawn)	-7.7	6.1*	0.0	-2.3	0.1	-6.9
CCOC(=O)C(=O)NCC1CCCN1S(=O)(=O)c1cccs1 (stereo not drawn)	2.1	-1.1	0.1	17.3	.	.
O=S(=O)(Nc1ccccc1)c1ccc(NS(=O)(=O)c2c(F)cccc2F)cc1	-3.4	5.2*	-0.1	8.1	0.1	3.1
CCCNc1cc(-c2cccs2)ncn1	-23.1	-2.2	0.4	6.2	.	.
COC(=O)c1cc(NS(=O)(=O)c2ccc3[nH]c(=O)c(=O)[nH]c3c2)cc(C(=O)OC)c1	8.8	0.5	0.1	-6.7	.	.
CC1C2CCCN2CCN1Cc1cccc([N+](=O)[O-])c1 (stereo not drawn)	-7.7	9.7*	0.6	4.9	-0.9	-9.4
CCCn1c(=O)c2c(nc3n(-c4ccc(C(=O)OCC)cc4)c(C)cn23)n(C)c1=O	-3.8	0.0	-0.5	8.5	.	.
NC(=O)COC(=O)CCN1c2ccccc2Sc2ccccc21	15.6	9.8*	-0.5	-8.4	-0.1	-13.2
O=C(Nc1ccc2ccccc2c1)c1ccc(Cl)cc1	-48.7	5.2*	0.0	3.4	-0.1	-8.0
COC(=O)Cn1c(=O)c2c(nc3n(-c4ccc(Br)cc4)c(C)cn23)n(C)c1=O	3.4	-0.6	0.1	15.2	.	.
